ChEMBL document CHEMBL1201862, “PubChem BioAssay data set” (2004)
The campaign covered roughly 400,000 compounds. About 2,100 (0.53%) were called active. Not shown: some 14% with an inconclusive outcome. How the calls were made is not given here. This excerpt belongs to a sample that is enriched for actives.

These compounds were tested against Ataxin-2 (Homo sapiens) (UniProt Q99700) (assay: qHTS for Inhibitors of ATXN expression.).
Assay type: functional

Sequence of Ataxin-2 (Homo sapiens) (Q99700 whole entry): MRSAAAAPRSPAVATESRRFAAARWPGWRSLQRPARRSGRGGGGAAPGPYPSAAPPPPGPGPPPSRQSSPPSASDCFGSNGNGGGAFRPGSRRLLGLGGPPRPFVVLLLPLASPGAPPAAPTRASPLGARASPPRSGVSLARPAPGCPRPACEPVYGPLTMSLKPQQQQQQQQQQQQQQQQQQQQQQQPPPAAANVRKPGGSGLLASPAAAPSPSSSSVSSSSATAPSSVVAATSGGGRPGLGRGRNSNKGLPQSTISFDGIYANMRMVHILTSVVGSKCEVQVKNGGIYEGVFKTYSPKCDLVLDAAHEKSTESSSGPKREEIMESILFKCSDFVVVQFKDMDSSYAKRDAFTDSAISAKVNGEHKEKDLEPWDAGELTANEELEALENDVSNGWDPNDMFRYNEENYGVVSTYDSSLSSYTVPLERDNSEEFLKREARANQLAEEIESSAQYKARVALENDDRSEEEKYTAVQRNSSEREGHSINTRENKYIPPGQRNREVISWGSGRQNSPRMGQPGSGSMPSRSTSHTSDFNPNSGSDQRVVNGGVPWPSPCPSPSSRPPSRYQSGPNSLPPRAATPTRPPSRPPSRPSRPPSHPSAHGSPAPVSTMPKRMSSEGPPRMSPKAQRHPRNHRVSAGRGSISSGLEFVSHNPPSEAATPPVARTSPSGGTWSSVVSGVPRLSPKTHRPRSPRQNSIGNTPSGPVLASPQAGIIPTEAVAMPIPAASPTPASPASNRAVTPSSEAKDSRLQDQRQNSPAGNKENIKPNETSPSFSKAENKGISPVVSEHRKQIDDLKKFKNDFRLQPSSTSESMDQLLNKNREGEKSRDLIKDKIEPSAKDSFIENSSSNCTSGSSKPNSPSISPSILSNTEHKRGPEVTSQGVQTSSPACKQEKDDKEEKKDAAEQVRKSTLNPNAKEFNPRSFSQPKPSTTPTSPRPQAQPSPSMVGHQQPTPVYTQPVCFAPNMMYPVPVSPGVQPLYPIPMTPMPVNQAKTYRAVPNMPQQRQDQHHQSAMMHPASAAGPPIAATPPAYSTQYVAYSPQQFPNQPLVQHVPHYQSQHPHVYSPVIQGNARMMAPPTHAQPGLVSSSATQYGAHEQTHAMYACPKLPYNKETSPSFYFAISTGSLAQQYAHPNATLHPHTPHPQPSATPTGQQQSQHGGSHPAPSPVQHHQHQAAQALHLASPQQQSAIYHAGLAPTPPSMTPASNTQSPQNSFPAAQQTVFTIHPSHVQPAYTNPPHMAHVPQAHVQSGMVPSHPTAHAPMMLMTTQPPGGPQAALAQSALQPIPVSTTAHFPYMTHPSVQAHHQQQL

Row | Structure (SMILES) | Potency
1 | C=C1C(=O)O[C@@H]2C[C@@H](C)[C@@H]3C=CC(=O)[C@@]3(C)[C@@H](OC(C)=O)[C@H]12 | 8.91 µM (active)
2 | Cc1cc(/C=C(/C#N)c2nc3ccccc3[nH]2)c(C)n1-c1ccccc1C(=O)O | inactive
3 | O=C(C1CCN(c2ncnc3c2nc2n3CCCCC2)CC1)N1CCN(c2ccc(F)cc2)CC1 | 22.4 µM (active)
4 | CCn1cc(C2N3CC4(C)CN2CC(C)(C3)C4=O)c2ccccc21 (stereo unspecified) | inactive
5 | COc1ccc(OC)c(NC(=O)CSc2nc3nc(O)cc(O)c3s2)c1 | inactive
6 | O=[N+]([O-])c1ccc(Cl)cc1N/N=C/c1ccncc1 | inactive
7 | CC(NCC(O)COC1CCC(C(C)(C)C)CC1)c1ccccc1 (stereo unspecified) | 35.5 µM (active)
8 | O=C(OCC1OC(n2cc(Br)c(=O)[nH]c2=O)C(Br)C1O)c1ccccc1 (stereo unspecified) | inactive
9 | CCCCC[C@@H](/C=C/C1C(=O)C=C[C@H]1C/C=C\CCCC(=O)OC)OC(C)=O (stereo partly specified) | 35.5 µM (active)
10 | O=[N+]([O-])c1ccc(COc2ncnc3ccccc23)cc1 | inactive
11 | Cc1ccc(S(=O)(=O)Oc2ccc(C3C4=C(CCCC4=O)N(CCC(=O)O)C4=C3C(=O)CCC4)cc2Cl)cc1 | inactive
12 | C[C@@H]1CN([C@@H](C)CO)S(=O)(=O)c2ccc(Br)cc2O[C@H]1CN(C)C(=O)Nc1ccc(C(F)(F)F)cc1 | 35.5 µM (active)
13 | COc1ccc(OC)c(/N=C/c2c(O)oc3ccccc3c2=O)c1 | inactive
14 | O=c1cc(-c2ccccc2)c2cc(Cl)c3c(c2o1)CN(Cc1ccccc1)CO3 | inactive
15 | COc1ccc(CNC(=O)COC(=O)c2ccc(C)c(S(=O)(=O)N3CCOCC3)c2)cc1OC | inactive
16 | O=C(CCS(=O)(=O)c1ccccc1)N(CCCN1CCOCC1)c1nc2ccccc2s1 | 39.8 µM (active)
17 | Cc1ccc(CNC(=O)c2cc3c(=O)n4ccccc4nc3n(CC3CCCO3)c2=N)cc1 (stereo unspecified) | inactive
18 | Cc1nc2nc(SCC(=O)O)nn2c(C)c1Cc1ccccc1Cl | inactive
19 | Cc1cccc(/N=C/c2cc(Br)cc(Cl)c2O)c1 | inactive
20 | O=C(/C=C/c1ccco1)Nc1ccc2nc3n(c(=O)c2c1)CCCC3 | inactive
21 | CN(C)CC1CC/C(=C\c2ccc(O)cc2)C1=O (stereo unspecified) | 39.8 µM (active)

Row | Structure (SMILES) | Potency
22 | C[C@H]1CCCCO[C@@H](CN(C)S(=O)(=O)c2ccc(Cl)cc2)[C@@H](C)CN([C@@H](C)CO)C(=O)c2cc(NS(=O)(=O)c3ccccc3)ccc2O1 | 31.6 µM (active)
23 | COCCCNC(=O)C[S+]([O-])Cc1nc(-c2ccccc2C)oc1C (stereo unspecified) | inactive
24 | COc1ccccc1/C=C/CN1CCC(CO)(Cc2ccccc2)CC1 | inactive
25 | COc1ccccc1NC(=O)CCC(=O)OC(C)C(=O)c1ccccc1 (stereo unspecified) | inactive
26 | CC1=C(C(=O)c2ccccc2)C(c2ccc(O)cc2)NC(S)=N1 (stereo unspecified) | inactive
27 | Oc1ccccc1N=Nc1nc(-c2ccccc2)c(-c2ccccc2)[nH]1 | 20 µM (active)
28 | Cc1cc(NC(=O)Nc2ccc(Cl)cc2)n(-c2ccccc2)n1 | inactive
29 | CN(C(=O)c1cccc(NC(=O)Cc2ccc(NC(=O)C3CCCN(C(=O)CCc4ccccc4)C3)cc2)c1)C1CCCCC1 (stereo unspecified) | 17.8 µM (active)
30 | CCOc1ccccc1CNS(=O)(=O)c1c[nH]cn1 | inactive
31 | Cc1cc(O)c(C(=O)/C=C/c2ccc(Cl)cc2)c(=O)o1 | inactive
32 | O=[N+]([O-])c1ccc(S(=O)(=O)NCCc2cn3ccccc3n2)cc1 | inactive
33 | COc1cc(OC)c(N2CC(C(=O)Nc3cccc(C(=O)NC4CC4)c3)CC2=O)cc1Cl (stereo unspecified) | inactive
34 | O=C(C[n+]1ccc2c(c1)nnn2-c1ccccc1)c1ccc(Cl)cc1 | inactive
35 | Cn1c(=O)c2nc3ccc(NC(=O)C(F)(F)F)cc3nc2n(C)c1=O | inactive
36 | Clc1ccc(-c2noc(/C=C/c3ccccc3)n2)cc1 | inactive
37 | Oc1cnnc(Nc2ccc(Nc3ccccc3)cc2)n1 | inactive
38 | Cc1cccn2c(=O)c3cc(C(=O)NCc4ccc(F)cc4)c(=N)n(CC4CCCO4)c3nc12 (stereo unspecified) | inactive
39 | NC(=O)c1cc2ccc(O)cc2o/c1=N\Cc1ccccc1 | inactive
40 | O=C1CS/C(=N/N=C/c2ccccc2)N1Cc1ccco1 | inactive
41 | Cc1ccc(C#N)c(SCC(=O)Nc2nccs2)n1 | inactive
42 | Cc1cc(C(=O)NNc2c(Cl)cccc2Cl)no1 | inactive

Row | Structure (SMILES) | Potency
43 | COc1ccc(CN2CCN(CC3CC3)CC2CCO)c(C)c1C (stereo unspecified) | inactive
44 | O=S(=O)(CCN1C=CC(C(F)(F)F)=NCC1)c1ccc(Cl)cc1Cl | inactive
45 | CCOc1ccccc1C(=O)NC(C(=O)NCc1ccc(F)cc1)C(C)C (stereo unspecified) | inactive
46 | Cc1nc2ccc(S(=O)(=O)Nc3ccc(-c4nc5cccnc5s4)cc3)cc2s1 | inactive
47 | CCC1CN(C(=O)NCc2ccc(F)cc2)c2ccccc2O1 (stereo unspecified) | inactive
48 | NNC(=O)c1oc2nc(-c3ccc(Cl)cc3)cc(-c3ccccc3)c2c1N | inactive
49 | Cc1ccc(Sc2nc3ccc(C)cn3c(=O)c2/C=N/O)cc1 | inactive
50 | CCc1ccc(OCCn2c(C3CC(=O)N(Cc4ccc(F)cc4)C3)nc3ccccc32)cc1 (stereo unspecified) | 39.8 µM (active)
51 | O=C(NCc1ccccc1)c1cccc2c1C(=O)c1ccc(/C=C/c3ccccc3)cc1S2(=O)=O | inactive
52 | CC(C)CC(COCc1cccc(Cl)c1)N1CCN(C(=O)c2ccc(C(F)(F)F)cc2)CCC1=O (stereo unspecified) | 39.8 µM (active)
53 | Cc1ccc(Cn2c(=O)c3c(ncn3C)n(C)c2=O)cc1 | inactive
54 | C=C(C)COc1ccc(-c2n[nH]cc2-c2ccc(OC)c(OC)c2)c(O)c1 | 44.7 µM (active)
55 | O=C(O)c1cc2cc(Cl)cc(Cl)c2oc1=O | inactive
56 | CN1CCN(c2ccc(-c3cc(NC=O)c4ncc(-c5ccc(F)c(Cl)c5)n4c3)cc2)CC1 | inactive
57 | O=C1c2cccc3c(N4CCCCC4)ccc(c23)C(=O)N1c1ccc(O)cc1 | inactive
58 | Cn1c(=O)c2c(nc(NCc3ccccc3)n2Cc2ccc(Cl)c(Cl)c2)n(C)c1=O | 35.5 µM (active)
59 | Cc1cc(Oc2nc3c(C)cccn3c(=O)c2/C=C(\C#N)S(=O)(=O)c2ccccc2)ccc1Cl | 39.8 µM (active)
60 | O=C(CCCCC(=O)NN=Cc1ccc(Cl)cc1)NN=Cc1ccc(Cl)cc1 | 39.8 µM (active)
61 | O=C(Nc1nnc(C(F)(F)F)s1)c1c(F)cccc1F | inactive
